The text below walks through data of PubChem BioAssay (EPA / NIEHS).

Inconclusive results are not listed. Calls of active or inactive are those of the source. The calls were made as follows: active = hit-call score of the fitted dose curve at least 0.9, where 1 is the maximum; inconclusive = response in the unintended direction; inactive = score below 0.9.

This assay in a line: ACEA_ER_AUC_viability: ACEA Biosciences xCELLigence Real-Time Cell Analysis on Estrogen Receptor Agonism for Viability (AID 2283782).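 Also: hit means loss of impedance signal meaning reduced cell growth or viability.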 In outline:
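T-47D; phenol red-free RPMI1640 + 10% CS-FBS; 8 conc., 1:4 serial, max 100 uM final, ≤0.5% DMSO; n = 2; continuous exposure; impedance monitored to 80 h post-dose; AUC vs DMSO.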
Broadly, the AC50 is the concentration giving half of the maximal activity seen. With `COC(Cc1ccccc1)OC`, the half-maximal activity concentration (AC50) is 67 µM (active).
Regarding `CC(=O)OCCc1ccccc1`, the compound was called inactive.
In the case of `CC/C=C\CCOC(=O)c1ccccc1O`, the AC50 was 72.7 µM (active).
In the case of `C=CC(=O)NC(C)(C)C`, the call was inactive.
For `CCOB(OCC)OCC`, the call was inactive.
On to `COC(=O)C=Cc1ccccc1`, for which the outcome was inactive.
Consider `CCNc1nc(NC(C)(C)C)nc(OC)n1`, for which the half-maximal activity concentration (AC50) was 26.2 µM (active).
As to `CC(=O)OCC=C(C)C`, the outcome was inactive.
On the same count and under the same terms, the entry for `C=Cc1cccc(C)c1` is “inactive”.
On the same count and under the same terms, the entry for `O=C1CCCCCCCCCCC1` is “inactive”.
In the case of `CCCCCCCCCCCC(C)=O`, the AC50 was 66.7 µM (active).
On to `Cc1cc(=O)[nH]c(=O)[nH]1`, for which the compound was classed as inactive.
For the compound `CC=C(C)C=CC=C(C)C`, the concentration at half-maximal activity (AC50) is 50 µM (active).
As to `CCCc1ccc(O)c(OC)c1`, the call was inactive.
On to `c1ccc2c(c1)[nH]c1ccccc12`, for which the concentration at half-maximal activity (AC50) is 36.4 µM (active).
As for `CC(=O)c1ccccc1O`, the call was inactive.
Same read-out and setting: the result for `CC1CC(=O)CC(C)(C)C1` (stereo not drawn) reads “inactive”; that for `CCC(C)C(=O)OCCc1ccccc1` (stereo not drawn), “inactive”; that for `CCc1cccc(CC)c1`, “inactive”.
Same read-out and setting: the entry for `CCCCOC(=O)CCC(C)=O` is “inactive”.
Same read-out and setting: the result for `C=CC(=O)NCOCCCC` reads “inactive”; that for `C=C(C)C(=O)OCCCCCCCCCCCC`, “inactive”.
On to `CCCCC1CCC(=O)O1` (stereo not drawn), for which the half-maximal activity concentration (AC50) is 60.6 µM (active).
The same measure, in the same setting: the figure for `COC(=O)c1ccc(C(=O)OC)c(C(=O)OC)c1` is 69.6 µM (active).
For `C=CC(=O)O[C@H]1C[C@@H]2CC[C@@]1(C)C2(C)C`, the compound was called inactive.
As to `C=CCCCCCCCCO`, the AC50 is 50 µM (active).
As for `CC1(C)CC(O)CC(C)(C)N1[O]`, the result was inactive.
Regarding `N#CC1(N)CCCCC1`, the compound was classed as inactive.
Take `C=CCOC(=O)c1ccc(C(=O)OCC=C)c(C(=O)OCC=C)c1`: the result was inactive.
For the compound `CC(Cl)COP(=O)(OCC(C)Cl)OCC(C)Cl` (stereo not drawn), the call was inactive.
Consider `Oc1ccc(/C=C/c2cc(O)cc(O)c2)cc1`, for which the half-maximal activity concentration (AC50) was 20.6 µM (active).
Same read-out and setting: the result for `Nc1ccc(Cl)c(N)c1` reads 73 µM (active); that for `O=C(O[C@@H]1Cc2c(O)cc(O)cc2O[C@@H]1c1cc(O)c(O)c(O)c1)c1cc(O)c(O)c(O)c1`, 61 µM (active).
Turning to `CCCCOCCOCCOC(C)=O`, the result was inactive.
On the same count and under the same terms, the entry for `O=C1CCCCC1C1CCCCC1` (stereo not drawn) is “inactive”; for `CC(=O)/C=C/C1C(C)=CCCC1(C)C` (stereo not drawn) it is “inactive”; for `Cn1ccnc1` it is “inactive”.
The same measure, in the same setting: the entry for `COC(=O)CC(C)CCC=C(C)C` (stereo not drawn) is “inactive”.
